Laboratory results: paper PMC12820563, “FoxP3 forms a head-to-head dimer in vivo and stabilizes its multimerization on adjacent microsatellites”
In all, about 16,000 sequences were measured (“rpm ratio (pull-down/input)”: median about 0.94, highest 2% from about 1.7 on). What follows is part of a selection rich in the highest values, with near analogues and random picks from the rest.

Each sequence was assayed against T1, MBP-FoxP1dN (Mus musculus, UniProt P58462 326-579) (assay: PD-seq (MBP pull-down with sequencing); 20 mM Tris-HCl pH 7.5, 100 mM NaCl, 1.5 mM MgCl2, 0.4 uM protein, 0.1 uM dsDNA library, 30 min, room temperature, amylose pull-down; high values mean tight binding). Settings: protein: recombinant; tags: His6-MBP; chain copies: 2; dsDNA, one strand shown.
T1 sequence: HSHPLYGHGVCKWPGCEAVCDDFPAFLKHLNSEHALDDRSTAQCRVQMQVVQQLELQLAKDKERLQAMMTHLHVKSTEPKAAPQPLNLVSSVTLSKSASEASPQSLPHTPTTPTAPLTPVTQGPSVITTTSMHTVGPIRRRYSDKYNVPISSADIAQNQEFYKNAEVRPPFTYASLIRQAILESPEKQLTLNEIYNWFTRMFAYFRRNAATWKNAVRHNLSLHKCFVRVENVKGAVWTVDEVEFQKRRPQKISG
Method in brief: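 A degenerate double-stranded DNA library, filled in with Klenow, was added at 0.1 µM to 0.4 µM His6-MBP-tagged mouse FoxP3 or FoxP1 fragment lacking the N-terminus, expressed in E. coli. Incubation lasted 30 min at room temperature in Tris pH 7.5 buffer with NaCl and MgCl2, after which complexes were collected on amylose resin, washed three times, digested with proteinase K to free the DNA, barcoded by PCR and sequenced by Illumina. Binding is the pooled-replicate reads-per-million enrichment of pull-down over input.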
“GATGATTGTTCTCCCAGCTGATGAATTTAATGTTTCGAGTAAACAAATTTTCCTAATCTTTCTGTTCAAGCGCCATCTAC” was tested, and the binding signal was 1.15 RPM ratio (pull-down/input). For “GATGATTGTTCTCCCAGCTGATGAATTGTGTGCCTCGAGTAAACAAATTTTCCTAATCTTTCTGTTCAAGCGCCATCTAC”, the binding signal was 1.14 RPM ratio (pull-down/input). In the case of “GATGATTGTTCTCCCAGCTGATGAATTCTTTATATCGAGTAAACAAATTTTCCTAATCTTTCTGTTCAAGCGCCATCTAC”, the binding signal is reported as 1.02 RPM ratio (pull-down/input). For “GATGATTGTTCTCCCAGCTGATGAATTGTGATTATCGAGTAAACAAATTTTCCTAATCTTTCTGTTCAAGCGCCATCTAC”, the binding signal was 1.74 RPM ratio (pull-down/input). With “GATGATTGTTCTCCCAGCTGATGAATTGTTTCTCTCGAGTAAACAAATTTTCCTAATCTTTCTGTTCAAGCGCCATCTAC” the binding signal was 1.33 RPM ratio (pull-down/input). “GATGATTGTTCTCCCAGCTGATGAATTTGGTTTATCGAGTAAACAAATTTTCCTAATCTTTCTGTTCAAGCGCCATCTAC” was tested, and the binding signal was 1.32 RPM ratio (pull-down/input). “GATGATTGTTCTCCCAGCTGATGAATTATCAACATCGAGTAAACAAATTTTCCTAATCTTTCTGTTCAAGCGCCATCTAC” was tested, and the binding signal was 2.09 RPM ratio (pull-down/input). With “GATGATTGTTCTCCCAGCTGATGAATTTCTACGATCGAGTAAACAAATTTTCCTAATCTTTCTGTTCAAGCGCCATCTAC” the binding signal was 0.948 RPM ratio (pull-down/input). In the case of “GATGATTGTTCTCCCAGCTGATGAATTTTTCTTGTCGAGTAAACAAATTTTCCTAATCTTTCTGTTCAAGCGCCATCTAC”, the binding signal is reported as 1.1 RPM ratio (pull-down/input). “GATGATTGTTCTCCCAGCTGATGAATTAGAAAGGTCGAGTAAACAAATTTTCCTAATCTTTCTGTTCAAGCGCCATCTAC” was tested, and the binding signal was 0.826 RPM ratio (pull-down/input). In the case of “GATGATTGTTCTCCCAGCTGATGAATTAAAAATGTCGAGTAAACAAATTTTCCTAATCTTTCTGTTCAAGCGCCATCTAC”, the binding signal is reported as 0.979 RPM ratio (pull-down/input). In the case of “GATGATTGTTCTCCCAGCTGATGAATTGTTTTAGTCGAGTAAACAAATTTTCCTAATCTTTCTGTTCAAGCGCCATCTAC”, the binding signal is reported as 1.44 RPM ratio (pull-down/input). “GATGATTGTTCTCCCAGCTGATGAATTTGATCCATCGAGTAAACAAATTTTCCTAATCTTTCTGTTCAAGCGCCATCTAC” was tested, and the binding signal was 0.928 RPM ratio (pull-down/input). For “GATGATTGTTCTCCCAGCTGATGAATTATATATTTCGAGTAAACAAATTTTCCTAATCTTTCTGTTCAAGCGCCATCTAC”, the binding signal was 1.06 RPM ratio (pull-down/input). “GATGATTGTTCTCCCAGCTGATGAATTTGACACATCGAGTAAACAAATTTTCCTAATCTTTCTGTTCAAGCGCCATCTAC” was tested, and the binding signal was 0.966 RPM ratio (pull-down/input). In the case of “GATGATTGTTCTCCCAGCTGATGAATTATGATGGTCGAGTAAACAAATTTTCCTAATCTTTCTGTTCAAGCGCCATCTAC”, the binding signal is reported as 1.1 RPM ratio (pull-down/input). “GATGATTGTTCTCCCAGCTGATGAATTGACAACATCGAGTAAACAAATTTTCCTAATCTTTCTGTTCAAGCGCCATCTAC” was tested, and the binding signal was 2.29 RPM ratio (pull-down/input). With “GATGATTGTTCTCCCAGCTGATGAATTTTGTTATTCGAGTAAACAAATTTTCCTAATCTTTCTGTTCAAGCGCCATCTAC” the binding signal was 2.37 RPM ratio (pull-down/input). For “GATGATTGTTCTCCCAGCTGATGAATTATCCGCATCGAGTAAACAAATTTTCCTAATCTTTCTGTTCAAGCGCCATCTAC”, the binding signal was 1.15 RPM ratio (pull-down/input). For “GATGATTGTTCTCCCAGCTGATGAATTTTCTTTATCGAGTAAACAAATTTTCCTAATCTTTCTGTTCAAGCGCCATCTAC”, the binding signal was 1.2 RPM ratio (pull-down/input). With “GATGATTGTTCTCCCAGCTGATGAATTGCCAGTCTCGAGTAAACAAATTTTCCTAATCTTTCTGTTCAAGCGCCATCTAC” the binding signal was 0.829 RPM ratio (pull-down/input). “GATGATTGTTCTCCCAGCTGATGAATTGTTTAGTTCGAGTAAACAAATTTTCCTAATCTTTCTGTTCAAGCGCCATCTAC” was tested, and the binding signal was 1.94 RPM ratio (pull-down/input). In the case of “GATGATTGTTCTCCCAGCTGATGAATTAATTATGTCGAGTAAACAAATTTTCCTAATCTTTCTGTTCAAGCGCCATCTAC”, the binding signal is reported as 1.07 RPM ratio (pull-down/input). In the case of “GATGATTGTTCTCCCAGCTGATGAATTGGCGATTTCGAGTAAACAAATTTTCCTAATCTTTCTGTTCAAGCGCCATCTAC”, the binding signal is reported as 0.865 RPM ratio (pull-down/input). With “GATGATTGTTCTCCCAGCTGATGAATTAGTGTTTTCGAGTAAACAAATTTTCCTAATCTTTCTGTTCAAGCGCCATCTAC” the binding signal was 2.42 RPM ratio (pull-down/input). With “GATGATTGTTCTCCCAGCTGATGAATTCTGTAAATCGAGTAAACAAATTTTCCTAATCTTTCTGTTCAAGCGCCATCTAC” the binding signal was 1.18 RPM ratio (pull-down/input). “GATGATTGTTCTCCCAGCTGATGAATTTATTTCCTCGAGTAAACAAATTTTCCTAATCTTTCTGTTCAAGCGCCATCTAC” was tested, and the binding signal was 1.3 RPM ratio (pull-down/input). In the case of “GATGATTGTTCTCCCAGCTGATGAATTTATCAAATCGAGTAAACAAATTTTCCTAATCTTTCTGTTCAAGCGCCATCTAC”, the binding signal is reported as 1.28 RPM ratio (pull-down/input). With “GATGATTGTTCTCCCAGCTGATGAATTATTAACATCGAGTAAACAAATTTTCCTAATCTTTCTGTTCAAGCGCCATCTAC” the binding signal was 1.32 RPM ratio (pull-down/input). With “GATGATTGTTCTCCCAGCTGATGAATTGTGTTGTTCGAGTAAACAAATTTTCCTAATCTTTCTGTTCAAGCGCCATCTAC” the binding signal was 2.69 RPM ratio (pull-down/input). For “GATGATTGTTCTCCCAGCTGATGAATTTCACTGGTCGAGTAAACAAATTTTCCTAATCTTTCTGTTCAAGCGCCATCTAC”, the binding signal was 0.806 RPM ratio (pull-down/input). “GATGATTGTTCTCCCAGCTGATGAATTTGTGTTCTCGAGTAAACAAATTTTCCTAATCTTTCTGTTCAAGCGCCATCTAC” was tested, and the binding signal was 1.48 RPM ratio (pull-down/input). In the case of “GATGATTGTTCTCCCAGCTGATGAATTCGTCTACTCGAGTAAACAAATTTTCCTAATCTTTCTGTTCAAGCGCCATCTAC”, the binding signal is reported as 0.938 RPM ratio (pull-down/input). “GATGATTGTTCTCCCAGCTGATGAATTATTGTCGTCGAGTAAACAAATTTTCCTAATCTTTCTGTTCAAGCGCCATCTAC” was tested, and the binding signal was 1.56 RPM ratio (pull-down/input). For “GATGATTGTTCTCCCAGCTGATGAATTTGATTTATCGAGTAAACAAATTTTCCTAATCTTTCTGTTCAAGCGCCATCTAC”, the binding signal was 1.23 RPM ratio (pull-down/input). With “GATGATTGTTCTCCCAGCTGATGAATTTGTGAGCTCGAGTAAACAAATTTTCCTAATCTTTCTGTTCAAGCGCCATCTAC” the binding signal was 0.999 RPM ratio (pull-down/input). For “GATGATTGTTCTCCCAGCTGATGAATTTTTGTACTCGAGTAAACAAATTTTCCTAATCTTTCTGTTCAAGCGCCATCTAC”, the binding signal was 1.14 RPM ratio (pull-down/input). With “GATGATTGTTCTCCCAGCTGATGAATTATTGTTGTCGAGTAAACAAATTTTCCTAATCTTTCTGTTCAAGCGCCATCTAC” the binding signal was 3.22 RPM ratio (pull-down/input). For “GATGATTGTTCTCCCAGCTGATGAATTACTAAAATCGAGTAAACAAATTTTCCTAATCTTTCTGTTCAAGCGCCATCTAC”, the binding signal was 1.34 RPM ratio (pull-down/input). With “GATGATTGTTCTCCCAGCTGATGAATTAAATATTTCGAGTAAACAAATTTTCCTAATCTTTCTGTTCAAGCGCCATCTAC” the binding signal was 1.14 RPM ratio (pull-down/input).
